# In PubChem BioAssay (NCATS):
# Results filed as inconclusive are left out. The source made the active and inactive calls. Calls follow the shape of the full dose curve.
# Test: qHTS Assay for Lipid Storage Modulators (AID 1519); as to activity change, negative = inhibition: % is scaled to controls: 0 for no effect and ±100 for the full control effect
# Settings: Drosophila S3 cells, BODIPY lipid droplet/cell ratio, laser cytometry, cells loaded with oleic acid
# Source text: NIH Molecular Libraries Probe Production Centers Network [MLPCN]
# NIH Chemical Genomics Center [NCGC]
# Assay Submitter (PI): Beller, Mathias; Max-Planck-Institut fur Biophysikalische Chemie
# NCGC Assay Overview: Storing lipids as a reservoir for energy or the anabolism of elementary metabolites is a common feature of probably all cells and is conserved from bacteria to humans. The universal cellular lipid storage organelle is the so-called lipid storage droplet (LD). Although ubiquitous, LDs share a simple structure composed of a hydrophobic core that harbors the storage lipids, which is shielded by a droplet-specific phospholipid monolayer to which proteins are attached. The current model of LD biogenesis involves an incorporation of the lipid core into the membrane leaflets of the endoplasmic reticulum (ER) followed by a subsequent budding-like maturation of a LD, which ultimately pinches off. Once released, LD volume can increase by localized lipogenesis or fusion of existing droplets. Storage lipids are re-mobilized enzymatically by lipase activity. Lipase regulation in the adipocyte is heavily studied and involves multiple components including catecholamine signaling, the LD-associated proteins Perilipin and comparative gene identification-58 (CGI-58) and at least two lipases named hormone sensitive lipase (HSL) and adipocyte triglyceride lipase (ATGL). LD regulation outside of the adipocyte is poorly understood and only few components are known. However, there is an urgent need to learn more about ectopic fat depots as mislocalized storage of lipids, for example in the liver or muscle, is an eminent health problem associated with insulin resistance or the metabolic syndrome. We developed a laser-scanning cytometer assay to enable 1,536-well screening and combined the results of the small molecules screen with an RNAi database based on lipid storage.
# NCGC Assay Protocol Summary:
# We dispensed 4 uL of cells at 1.25 x 10^6 cells/mL into LoBase Aurora COC 1,536-well plates (black walled, clear bottom) with a bottle-valve solenoid-based dispenser (Aurora) to obtain 5,000 cells/well. Triacsin C (Sigma-Aldrich T-4540), an inhibitor of long-chain fatty acyl CoA synthetase that blocks synthesis of triglycerides, was used as a positive control for lipid under-storage. A total of 23 nL of compound solution of different concentrations were transferred to the assay plates using a Kalypsys pin tool equipped with a 1,536-pin array containing 10-nL slotted pins (FP1S10, 0.457-mm diameter, 50.8 mm long; V&P Scientific). One microliter of oleic acid (400 uM) was added, and the plate was lidded with stainless steel rubber gasket lined lids containing pinholes. […] Fluorescence was detected by excitation of the fluorophores with a 488-nm laser on an Acumen Explorer (TTP Lab Tech). The total intensity in channel 1 (500-530 nm) reflected lipid droplet accumulation. […] The ratio of the total intensity in PMT channel 1 over total intensity of channel 3 was also calculated. Percent activity was computed relative to an internal control (100% inhibited lipid droplet deposition due to the presence of 20 uM Triacsin C), which was added to 32 wells/plate.
# [1] = measured here: cell count channel max response
# [2] = measured here: lipid channel max response
SMILES,"activity change, negative = inhibition (at 25.7 µM (top of the series))",max response [1] [%],max response [2] [%],"activity change, negative = inhibition (at 57.5 µM (top of the series))"
CCC1(C)CC(=O)NC(=O)C1,-1.02% (inactive),-7.91,-9.15,–
CCCN(CCC)CCc1c[nH]c2ccc(C(N)=O)cc12,–,-28.4,-33.9,1.01% (inactive)
Cc1cc(C)cc(C(=O)OC2C[C@H]3CC[C@@H](C2)N3C)c1 (some centres not stated),–,-0.988,4.22,3% (inactive)
Clc1cc(I)cc(Cl)c1NC1=NCCN1,–,-25.7,-24.3,0.0728% (inactive)
CC(N)Cc1c[nH]c2ccc(OCc3cccs3)cc12 (configuration not stated),–,-45.6,-46.5,-0.884% (inactive)
OC1CCCCC1N1CCC(c2ccccc2)CC1 (configuration not stated),–,4.61,12.5,6.18% (inactive)
CCCN(CCC)C1CCc2cccc(O)c2C1 (configuration not stated),–,-31.4,-33.3,-0.917% (inactive)
c1ccc2c(N3CCNCC3)cccc2c1,–,39.8,34.6,-1.92% (inactive)
NC(=O)c1ccc(OCC(O)CN2CC=C(c3ccc(F)cc3)CC2)cc1 (configuration not stated),–,-43.3,-42.5,-3.69% (inactive)
CCCn1c(C)c(C(=O)c2ccc3ccccc3c2)c2ccccc21,–,17.8,16.6,-0.784% (inactive)
CC(N)[C@H](O)c1ccc(O)c(O)c1 (some centres not stated),–,1.77,2.21,0.659% (inactive)
C=CCN1CC[C@]23c4c5ccc(O)c4O[C@H]2/C(=N/NC(=O)c2ccccc2)CC[C@@]3(O)[C@H]1C5,–,-18.8,-20.5,-1.45% (inactive)
Clc1ccc(Cl)cc1,–,8.86,11.5,0.214% (inactive)
O=[N+]([O-])c1ccc2nc(N3CCNCC3)ccc2c1,–,28.4,27.7,0.42% (inactive)
